# Reference: PubChem BioAssay (NCATS)
# Results filed as inconclusive are left out. Where a call stands in place of a potency, no number is given. The source made the active and inactive calls. Unless noted, the call rests on the fitted dose curve.
# Experiments:
# [1] = Primary qHTS for Huh7 cytotoxicity: counterscreen for inhibitors of MERS-S pseudotyped particle cell entry (AID 1479147); conditions: cell viability read-out; series mostly up to 57.1 µM
# [2] = Primary qHTS for inhibitors of MERS-S pseudo-typed particle cell entry (AID 1479149); conditions: MERS-S pseudotyped particle entry, luciferase; series mostly up to 57.1 µM; further: nearly all actives have a fitted effect of over 60% in size; further: potency means the concentration at half of the fitted maximal effect
# [3] = Primary qHTS for Vero E6 cytotoxicity: counterscreen for inhibitors of SARS-S pseudo-typed particle cell entry (AID 1479150); conditions: cell viability; series mostly up to 57.1 µM
# [4] = Confirmatory qHTS for VERO E6 Cytotoxicity Assay: Counterscreen for SARS-CoV-2 CPE Assay (AID 1508605); conditions: cell viability luminescence; series mostly up to 20 µM; further: nearly all actives have a fitted effect of over 60% in size
# [5] = Confirmatory qHTS for activators (rescue) of SARS-CoV-2 Cytopathic Effect (CPE) (AID 1508606); conditions: Vero E6 SARS-CoV-2 CPE rescue, viability luminescence; series mostly up to 20 µM; further: potency means the concentration at half of the fitted maximal effect; nearly all actives have a fitted effect of over 70% in size
# [6] = Primary qHTS for inhibitors of La Crosse Virus (LACV) - induced cell death in SH-SY5Y cells (AID 1508616; active means well fitted curve in the direction sought with a large enough effect; an effect the other way counts as inactive or inconclusive;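 further: top concentration of the series differs between compounds; higher means more rescue of cells from virus-induced death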); conditions: SH-SY5Y LACV cytopathicity rescue, ATP luminescence, 6 d; series mostly up to 4.29 µM
# Summary of the method: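 Protection against LACV-induced cell death is scored in SH-SY5Y cells exposed to compounds and virus (0.01 MOI) for 6 days. Data normalized to virus-infected DMSO wells and virus-free DMSO wells.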
# [7] = target: Calcium and integrin-binding protein 1 (Homo sapiens) (UniProt Q99828); assay: Primary qHTS for Identification of Calcium Integrin Binding Protein 1 (CIB1) Competitor (AID 1508620; active means well fitted curve in the direction sought with a large enough effect; an effect the other way counts as inactive or inconclusive;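 further: GST tagged CIB1 binding a fluorescein labelled alphaIIb integrin peptide tracer; top concentration of the series differs between compounds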); conditions: CIB1-GST / FITC-alphaIIb peptide fluorescence polarization; series mostly up to 114 µM
# Sequence of Calcium and integrin-binding protein 1 (Homo sapiens) (Q99828 whole entry, looked up): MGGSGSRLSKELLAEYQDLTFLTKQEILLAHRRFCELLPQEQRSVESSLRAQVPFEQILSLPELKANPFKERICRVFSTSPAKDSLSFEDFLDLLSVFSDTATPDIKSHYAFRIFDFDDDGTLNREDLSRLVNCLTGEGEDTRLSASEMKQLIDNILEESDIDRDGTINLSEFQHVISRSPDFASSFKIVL
# Summary of the method: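 Fluorescence polarization competition: GST-tagged CIB1 (1 uM final) preincubated with compound 15 min at room temperature, then FITC-labelled alphaIIb peptide (100 nM final) added. After 15 min at room temperature, polarization read at Ex 480/Em 540.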
structure (smiles),measurement,setting,value
C=CCOc1cc(Cl)ccc1C(=O)NCCN(CC)CC,Potency,[1],inactive
same,Potency,[2],inactive
same,Potency,[3],inactive
CCCC(=O)O[C@]1(C(=O)CC)CC[C@H]2[C@@H]3CCC4=CC(=O)CC[C@]4(C)[C@H]3[C@@H](O)C[C@@]21C,Potency,[1],inactive
same,Potency,[2],inactive
same,Potency,[3],inactive
C[C@H](O)C(=O)Nc1c(I)c(C(=O)NC(CO)CO)c(I)c(C(=O)NC(CO)CO)c1I,Potency,[1],inactive
same,Potency,[2],inactive
same,Potency,[3],inactive
CCOCCOC(=O)/C=C/c1ccc(OC)cc1,Potency,[1],inactive
same,Potency,[2],inactive
same,Potency,[3],inactive
Nc1ccn([C@H]2CC[C@@H](CO)O2)c(=O)n1,Potency,[1],inactive
same,Potency,[2],inactive
same,Potency,[3],inactive
CN1CCN(C2=Nc3ccccc3Sc3ccc(Cl)cc32)CC1,Potency,[1],inactive
same,Potency,[2],inactive
same,Potency,[3],inactive
CCCCCCCCCCCCCCCCC(C(=O)O)C(O)(CC(=O)O)C(=O)O (centres undefined),Potency,[1],inactive
same,Potency,[2],inactive
same,Potency,[3],inactive
CN1CCC(OC(c2ccccc2)c2ccccc2)CC1,Potency,[1],inactive
same,Potency,[3],inactive
Cc1ccc(/C(=C\CN2CCCC2)c2ccccn2)cc1,Potency,[1],inactive
same,Potency,[2],inactive
same,Potency,[3],inactive
CCOC(=O)OCC/C(SC(=O)OCC)=C(\C)N(C=O)Cc1cnc(C)nc1N,Potency,[1],inactive
same,Potency,[2],inactive
same,Potency,[3],inactive
CC1(C)CCC(C)(C)c2cc(NC(=O)c3ccc(C(=O)O)cc3)ccc21,Potency,[1],inactive
same,Potency,[3],inactive
CCCCNc1ccc(C(=O)OCCN(C)C)cc1,Potency,[1],inactive
same,Potency,[2],inactive
same,Potency,[3],inactive
CCCCCOc1ccccc1/C(=C\SC)n1ccnc1,Potency,[1],inactive
same,Potency,[3],inactive
O=C(NCC1CN(c2ccc(N3CCOCC3=O)cc2)C(=O)O1)c1ccc(Cl)s1 (centres undefined),Potency,[1],inactive
same,Potency,[3],inactive
CN1CCC(=C2c3ccccc3CCc3sccc32)CC1,Potency,[1],inactive
same,Potency,[2],10 µM (active)
same,Potency,[3],inactive
same,Potency,[4],inactive
same,Potency,[5],11.2 µM (active)
CN1CCN(c2cc3c(cc2F)c(=O)c(C(=O)O)cn3-c2ccc(F)cc2)CC1,Potency,[1],inactive
same,Potency,[2],inactive
same,Potency,[3],inactive
CC(=O)OCC(=O)NCCCOc1cccc(CN2CCCCC2)c1,Potency,[1],inactive
same,Potency,[2],inactive
same,Potency,[3],inactive
NC(=NCCCCCCN=C(N)/N=C(\N)Nc1ccc(Cl)cc1)/N=C(\N)Nc1ccc(Cl)cc1,Potency,[1],inactive
same,Potency,[3],inactive
COC1=C(OC)C(=O)C(CCCCCCCCCCO)=C(C)C1=O,Potency,[1],inactive
same,Potency,[2],inactive
same,Potency,[3],inactive
Cc1cc(C(C)(C)C)cc(C)c1CC1=NCCN1,Potency,[1],inactive
same,Potency,[2],inactive
same,Potency,[3],inactive
CN(C)CCOC(c1ccccc1)c1ccc(Br)cc1 (centres undefined),Potency,[1],inactive
same,Potency,[2],inactive
same,Potency,[3],inactive
same,Potency,[4],inactive
O=c1[nH]c(=O)n([C@H]2C[C@H](O)[C@@H](CO)O2)cc1C(F)(F)F,Potency,[1],inactive
same,Potency,[2],10 µM (active)
same,Potency,[3],inactive
Cc1c(-c2ccccc2)oc2c(C(=O)OCCN3CCCCC3)cccc2c1=O,Potency,[1],inactive
same,Potency,[2],inactive
same,Potency,[3],inactive
CN(C)CC[C@@H](c1ccc(Cl)cc1)c1ccccn1,Potency,[1],inactive
same,Potency,[2],inactive
same,Potency,[3],inactive
CCc1ccc(C(=O)C(C)CN2CCCCC2)cc1 (centres undefined),Potency,[1],inactive
same,Potency,[2],inactive
same,Potency,[3],inactive
C#C[C@]1(OC(C)=O)CC[C@H]2[C@@H]3CCC4=C[C@@H](OC(C)=O)CC[C@@H]4[C@H]3CC[C@@]21C,Potency,[1],inactive
same,Potency,[3],inactive
C#C[C@]1(O)CC[C@H]2[C@@H]3CCC4=CC(=O)CCC4=C3C=C[C@@]21CC,Potency,[1],inactive
same,Potency,[2],inactive
same,Potency,[3],inactive
same,outcome,[6],inactive
same,Potency,[7],inactive
Clc1ccc(Cn2c(CN3CCCC3)nc3ccccc32)cc1,Potency,[1],inactive
same,Potency,[3],inactive
CN(C)[C@@H](CCOc1cccc2ccccc12)c1ccccc1,Potency,[1],inactive
same,Potency,[2],20 µM (active)
same,Potency,[3],inactive
same,Potency,[4],inactive
same,Potency,[5],10 µM (active)
OCCN1CCN(CCCN2c3ccccc3C=Cc3ccccc32)CC1,Potency,[1],inactive
same,Potency,[3],inactive
CCCCNc1ccc(C(=O)OCCN(CC)CC)cc1,Potency,[1],inactive
same,Potency,[2],inactive
same,Potency,[3],inactive
COc1ccccc1N1CCN(CC(O)COc2cccc3ccccc23)CC1 (centres undefined),Potency,[1],inactive
same,Potency,[3],inactive
NC(=O)Cc1cccc(C(=O)c2ccccc2)c1N,Potency,[1],inactive
same,Potency,[2],inactive
same,Potency,[3],inactive
C=C1C(=C/C=C2\CCC[C@]3(C)[C@@H]([C@H](C)/C=C/[C@@H](O)C4CC4)CC[C@@H]23)C[C@@H](O)C[C@@H]1O,Potency,[1],inactive
same,Potency,[3],inactive
CCCCCCCCCCCCCCCCCCOCC(O)CO (centres undefined),Potency,[1],inactive
same,Potency,[3],inactive
O=C(OCC(O)CO)c1ccccc1Nc1ccnc2c(C(F)(F)F)cccc12 (centres undefined),Potency,[1],inactive
same,Potency,[2],inactive
same,Potency,[3],inactive
COc1ccc(CN2CCN(C(c3ccc(F)cc3)c3ccc(F)cc3)CC2)c(OC)c1OC,Potency,[1],inactive
same,Potency,[3],inactive
C[C@@H]1CCC[C@H](C)N1CCCC(O)(c1ccccc1)c1ccccn1 (some centres undefined),Potency,[1],inactive
same,Potency,[2],inactive
same,Potency,[3],inactive
